High-throughput results from PubChem BioAssay.
An excerpt weighted towards active compounds, which were near 1.6% of everything screened.
Yeast superoxide: caloric restriction mimetics inhibiting age-related superoxide in yeast. AID 2690. superoxide response (% of plate mean), % at 10 µM. 0.18% of 330,000 active. S. cerevisiae aged cells, superoxide DHE fluorescence; active compounds read low;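 active = superoxide response under a set limit, about three screen SD below normal, cut at about 65% in these data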;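 note: yeast aged for seven days with compound at 30 °C before DHE staining; 100% = average MFI of all compound-treated wells on the plate with controls excluded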
ATG4B inhibitor: inhibitors of human ATG4B cysteine protease; 0.51% of 340,000 active; inhibition, % at 8.33 µM; ATG4B cleavage of LC3-PLA2, NBD-HPC fluorescence, 1 h; Q9Y4P1; in the data active = inhibition above about 40%
GRK2 aptamer HTS: blocks RNA aptamer binding to human GRK2. 0.59% of 330,000 active. AID 488847. P25098. inhibition of aptamer binding, % at 10 µM. bead flow cytometry, FAM-aptamer displacement from GRK2;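 active = inhibition of aptamer binding above 40%, roughly 3 SD of noise, on plates passing a quality check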;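 note: median bead fluorescence of bound FAM aptamer so fluorescent compounds give negative values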
Efflux pump mplx: antifungal efflux pump inhibition, Nile Red retention. 0.44% of 330,000 active. inhibition, % at 10 µM. S. cerevisiae Candida pump triplex;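 active = plate passing quality check with inhibition over a set limit, or well fluorescence over plate mean plus 4 SD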;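 note: Nile Red retained in pooled yeast measured as flow cytometry median fluorescence; 0% = buffer negative control and 100% = Enniatin B positive control; higher means more Nile Red kept so more efflux inhibition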
ATG4B conf: ATG4B (human) inhibition, single-dose confirmed; shares compounds with ATG4B inhibitor; ATG4B protease fluorescent substrate cleavage assay; inhibition, % at 8.33 µM; 92% of 320 active; AID 504757; in the data active = inhibition above about 39%
PLA2 counter: inhibits human PLA2, flagging false ATG4B inhibitors. shares compounds with ATG4B inhibitor. purified PLA2, NBD-C6-HPC fluorescence, 45 min. inhibition, % at 8.33 µM. 66% of 1,600 active. AID 588402; in the data active = inhibition above about 50%
An asterisk follows results filed as active; x = no result given.

SMILES	Yeast superoxide	ATG4B inhibitor	GRK2 aptamer HTS	Efflux pump mplx	PLA2 counter	others
CCOc1ccc(C(=O)Nc2ccccc2-c2ccccc2)cc1Cl	85	45*	2	0	48
CN(C)S(=O)(=O)c1ccc2[nH]cc(/C=C/c3nc4ccccc4c(=O)n3-c3ccccc3)c2c1	102	42*	0	0	9	ATG4B conf=105*
Cc1c(Cl)cccc1NC(=S)NCc1ccccc1	106	54*	1	0	70*
COc1cccc(CC2(CO)CCCN(Cc3cn[nH]c3C3CCCCC3)C2)c1 (configuration not stated)	100	-4	0	0	x
Cc1ccccc1COc1ccc(/C=N/NC(=O)c2nnn(-c3nonc3N)c2CN2CCC(C)CC2)cc1	97	13	0	0	x
Cc1ccc(CS(=O)Cc2ccc(C(=O)NCc3ccccc3Cl)o2)cc1 (configuration not stated)	118	42*	3	0	38
COc1cccc(CNC(=O)N2CCN(c3ccccc3Cl)CC2)c1	109	24	2	0	x
Cc1ccc2[nH]c3c(c2c1)CCN1C(=O)OC(C)(C)C31C (configuration not stated)	89	3	4	0	x
CCCCCCCCCCCCCCCC(O)C[N+](C)(C)CCO (configuration not stated)	x	55*	x	x	47	ATG4B conf=56*
CC(=O)N1c2c(cc(Br)cc2S(=O)(=O)N2CCN(c3ccccc3F)CC2)CC1C (configuration not stated)	108	55*	0	0	67*
COc1ccc(NC2=Nc3ccccc3N3C2=Nc2c(c(C)nn2-c2ccc(C)cc2)C3c2cccnc2)cc1 (configuration not stated)	107	0	7	0	x
CS(=O)(=O)NNC(=O)c1sccc1OCc1ncc(C(F)(F)F)cc1Cl	97	0	2	0	x
O=C(COC(=O)c1cc(S(=O)(=O)N2CCOCC2)ccc1O)NCc1ccc2c(c1)OCO2	x	7	x	x	x
CCOc1ccc(C2NC(=O)c3ccccc3O2)cc1OC (configuration not stated)	111	0	0	0	x
COc1cc(C=O)ccc1OCc1ccccc1Br	98	53*	0	0	52*
CN=c1scc(C)n1/N=C/c1ccc(O)cc1	93	-2	2	0	x
CC1CCCCC1NC(=O)CCNS(=O)(=O)c1cc(Br)cnc1N (configuration not stated)	98	2	0	0	x
Cc1cccc(NC(=S)NCc2ccccc2Cl)c1C	116	27	0	0	x
O=C(Nc1ccc(NC(=O)c2cccc([N+](=O)[O-])c2)cc1)c1cccc([N+](=O)[O-])c1	105	-3	0	0	x
Oc1ccc(C2C(c3ccccc3)=NN=C(c3ccc(Cl)cc3)N2O)c(O)c1 (configuration not stated)	111	60*	0	-15	76*
COc1cc(/C=C2/C(=N)N3C=CSC3=NC2=O)ccc1OCCCOc1c(C)cccc1C	119	49*	0	1	37	ATG4B conf=57*
COc1ccc(-c2[nH]nc3c2C(c2ccc(OC(=O)N4CCOCC4)cc2)C(C#N)=C(N)O3)cc1 (configuration not stated)	117	42*	2	0	44	ATG4B conf=76*
Cc1sc2nc(CSc3ccc([N+](=O)[O-])c(C(F)(F)F)c3)[nH]c(=O)c2c1C	96	9	2	0	x
CC1CC(C)CN(C(=O)c2ccc(S(=O)(=O)N3CC(C)CC(C)C3)cc2)C1 (configuration not stated)	94	51*	2	0	66*
CCCOP(=O)(OCCC)C(NC(=O)C(C)(C)C)c1ccccc1 (configuration not stated)	110	-6	0	0	x
SMILES	Yeast superoxide	ATG4B inhibitor	GRK2 aptamer HTS	Efflux pump mplx	PLA2 counter	others
COc1cc2c(cc1NC(=O)COC(=O)[C@@H](NS(=O)(=O)c1ccccc1)C(C)C)oc1ccccc12	97	76*	0	0	83*
CC(=O)c1ccc(N2CCN(C(=O)CCCn3c(=S)[nH]c4cc5c(cc4c3=O)OCO5)CC2)cc1	101	45*	2	0	61*
CC(=O)Nc1cc(C(=O)N2CCc3ccccc3C2)ccc1Sc1ccc(C)cc1	70	46*	27	0	53*
CC(Sc1nnc(-c2cccnc2)n1C)C(=O)N1CCOCC1 (configuration not stated)	104	3	6	0	x
COc1cc(OC)cc(-c2nc3ccccc3c(=O)n2OC(=O)c2ccccc2C)c1	109	45*	2	0	31	ATG4B conf=67*
N/C(=N/O)c1ccccc1N1CCC(Cc2ccccc2)CC1	87	40*	0	0	58*
COC1=C(Br)C(=O)c2ncccc2C1=O	x	69*	x	x	-13	ATG4B conf=32
FC(F)(F)Sc1ccc(NC(=S)NCc2ccccc2)cc1	95	73*	0	0	82*
CC(=O)N1CCN(C(=O)CSc2nnc(C)n2-c2ccccc2)CC1	111	-4	2	0	x
CCCN1CCc2c(sc(NC(=O)CCS(=O)(=O)c3ccccc3)c2C(N)=O)C1	96	-12	1	0	x
COC(=O)c1c(NC(=O)c2ccco2)sc(C(=O)N2CCCC2)c1C	105	-8	3	0	x
CCOC(=O)N1CCC(NC(=O)CCC(=O)N2CCOc3ccc(C)cc32)CC1	101	-2	0	0	x
Cc1nc(S/C(=C\c2ccc(OCc3ccccc3Cl)cc2)C(=O)O)n[nH]1	106	94*	1	0	83*
CCOC(=O)C1CCN(S(=O)(=O)c2ccc3c(c2)CCN3C(C)=O)CC1	91	-6	1	0	x
COc1ccc2cc(C=NS(=O)(=O)c3ccc(C)cc3)n(C)c2c1	105	83*	1	0	75*
O=C(N/N=C/c1ccc2c(c1)OCO2)c1ccc2c(c1)OCCO2	117	-3	0	0	x
CC(=O)NN1C(=O)/C(=C\c2ccc(C)cc2)SC1=S	111	-4	0	0	x
O=C(NNC1CC(=O)N(c2ccccc2)C1=O)c1ccco1 (configuration not stated)	100	5	0	0	x
O=[N+]([O-])c1ccc(N2CCN(c3ccc(Cl)nn3)CC2)c(Cl)c1	97	2	0	0	x
COC(CNC(=O)c1cn(C)c2ccc(S(=O)(=O)N3CCOCC3)cc2c1=O)OC	82	-2	1	0	x
C(#Cc1ccccc1)C[N+]1(CC#Cc2ccccc2)CCCC1	100	-4	0	0	x
COc1cc(OC)cc(-c2nnc(SCc3c(F)cccc3Cl)o2)c1	88	59*	0	0	58*
O=C(O)Cc1sc(NC2CCCCC2)nc1-c1ccc(Cl)cc1	111	54*	0	1	32	ATG4B conf=65*
O=C(NCc1cccc(Cl)c1)c1ccc(S(=O)(=O)Nc2cccc(C(F)(F)F)c2)cc1	104	58*	1	0	60*
O=C(c1ccc(-n2c(SCc3cccc(F)c3)nc3ccccc3c2=O)cc1)N1CCOCC1	98	48*	1	0	44	ATG4B conf=59*
